PubChem BioAssay (Tox21)
Results filed as inconclusive are left out. Unmarked numbers belong to inactive results. The source made the active and inactive calls. Calls follow the shape of the dose curve; as a rule, active = well fitted activation curve with a large enough effect in the repeat runs; inconclusive = weak or mixed curves; inactive = flat fitted curve, though single readings scatter.

test: A CellTox Green Cytotoxicity Assay to monitor cytotoxicity in HepG2 cells - 40 hour (AID 1224879); settings: CellTox Green fluorescence; series mostly up to 76.8 µM; cytotoxicity increase: at the top concentration; also: nearly all actives have a fitted effect of over 40% in size
Outline: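 HepG2 cells were seeded together with the CellTox Green dye at 600 cells/well, left 5 h at 37 C/5% CO2, then given compounds in DMSO. Fluorescence from dye bound to dead-cell DNA was read repeatedly over 40 h of treatment at 37 C.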
% is scaled to controls: 0 for no effect and ±100 for the full control effect; potency is read from the fitted curve at half-maximal effect.

| SMILES | cytotoxicity increase | Potency |
| --- | --- | --- |
| CC1=NC(C)OC1C (stereo unspecified) | 3.55% | – |
| CCCC(c1cc(C(C)(C)C)c(O)cc1C)c1cc(C(C)(C)C)c(O)cc1C | – | 31.3 µM (active) |
| CCCCCCCCn1sc(Cl)c(Cl)c1=O | – | 9.77 µM (active) |
| CSc1ccc(/C=C2/C(C)=C(CC(=O)O)c3cc(F)ccc32)cc1 | -0.338% [at 35.3 µM] | – |
| C/C=C(\C)C(=O)OCc1ccccc1 | 11% | – |
| CCOC(=O)O[C@H](C)OC(=O)c1ccc2c(c1)cc(C(=O)NC1CCN(C(C)C)CC1)n2Cc1cc(-c2ccc(Cl)s2)on1 | – | 10.2 µM (active) |
| O=c1[nH]cnc2nc[nH]c12 | -3.87% [at 35.3 µM] | – |
| C[C@]12CCC(=O)C=C1CC[C@@H]1[C@@H]2[C@@H](O)C[C@@]2(C)[C@H]1CC[C@]2(O)C(=O)COC(=O)CCC(=O)O | -16.4% [at 35.3 µM] | – |
| NC(=O)CC[C@@H]1NC(=O)[C@H](Cc2ccccc2)NC(=O)[C@H](Cc2ccc(O)cc2)NC(=O)CCSSC[C@@H](C(=O)N2CCC[C@H]2C(=O)N[C@@H](CCCN=C(N)N)C(=O)NCC(N)=O)NC(=O)[C@H](CC(N)=O)NC1=O | -10.1% [at 35.3 µM] | – |
| COC(=O)C1=C(C)NC(C)=C(C(=O)OCC(C)C)C1c1ccccc1[N+](=O)[O-] (stereo unspecified) | 8.75% [at 35.3 µM] | – |
| [Cl][Au]([Cl])[Cl] | – | 7.76 µM (active) |
| OCCCCCCCCCCCCBr | – | 11.1 µM (active) |
| CC(C)=CCOc1ccc(/C=C/C(=O)c2ccc(OCC=C(C)C)cc2OCC(=O)O)cc1 | -3.9% [at 35.3 µM] | – |
| CSc1ccc(C(=O)c2[nH]c(=O)[nH]c2C)cc1 | -0.56% [at 35.3 µM] | – |
| CC(C)(C)c1ccc(C(=O)CCCN2CCC(OC(c3ccccc3)c3ccccc3)CC2)cc1 | – | 19 µM (active) |
| CCC(C)Nc1ccc(NC(C)CC)cc1 (stereo unspecified) | – | 17.7 µM (active) |
| O=[N+]([O-])c1ccccc1Nc1ccccc1 | 3.39% | – |
| Clc1ccc2nsnc2c1NC1=NCCN1 | -8.2% [at 35.3 µM] | – |

| SMILES | cytotoxicity increase | Potency |
| --- | --- | --- |
| CCCCc1oc2ccc(NS(C)(=O)=O)cc2c1C(=O)c1ccc(OCCCN(CCCC)CCCC)cc1 | – | 9.52 µM (active) |
| NNC(=O)c1cccc(C(=O)NN)c1 | -3.87% | – |
| CCCCCCCCCCCCCCCS(=O)(=O)Oc1ccccc1 | -1.57% [at 35.3 µM] | – |
| CCC(C)(C)C1CCCCC1OC(C)=O (stereo unspecified) | 2.6% | – |
| CCCCCCC[N+](CC)(CC)CCCCc1ccc(Cl)cc1 | – | 23.9 µM (active) |
| CCCCCOC(=O)CCCC | -19.4% | – |
| OCCN(CCO)c1nc(N2CCCCC2)c2nc(N(CCO)CCO)nc(N3CCCCC3)c2n1 | – | 23.9 µM (active) |
| Cc1cccc(S(=O)(=O)O)c1C | -0.688% | – |
| COc1cc(/C=C/C(=O)O[C@H]2CC[C@]34C[C@]35CC[C@]3(C)[C@@H]([C@H](C)CCC=C(C)C)CC[C@@]3(C)[C@@H]5CC[C@H]4C2(C)C)ccc1O | 5.7% [at 35.3 µM] | – |
| CCCCCCCCCCn1cc[n+](CCCCCCCCCC)c1C | – | 15.5 µM (active) |
| Clc1ccc(C(Cn2ccnc2)OCc2ccc(Sc3ccccc3)cc2)c(Cl)c1 (stereo unspecified) | 0.265% [at 35.3 µM] | – |
| Cc1cc(N)c(S(=O)(=O)O)cc1Cl | 6.68% | – |
| CC(C)(C)c1ccc(C(=O)O)cc1 | 3.56% | – |
| CCCCCCCCCCC=O | -0.355% | – |
| CC(C)C(C)(C)C(C)(C)C(C)(C)S | 0% | – |
| Oc1cccc2cc3cccc(O)c3c(O)c12 | -26.2% | – |
| CC(=O)OCC(C)OC(C)=O (stereo unspecified) | -13.1% | – |
| c1ccc(CSCc2ccccc2)cc1 | -2.14% | – |
